GDH-TPI counter-1: inhibits GDH-TPI coupling enzymes, artifact for Mtb FBA screen; GDH-TPI coupled enzyme counterscreen, NADH absorbance; 360,000 compounds, 1.2% hits; inhibition, % at 4.8 µM; AID 588335; in the data active = inhibition above about 30%;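 also: 0% = DMSO wells and 100% = wells lacking the enzyme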
UGM FP inh: Mtb UDP-galactopyranose mutase inhibition. purified UGM, fluorescence polarization probe displacement. inhibition, % at 10 µM. 320,000 compounds, 0.06% hits. AID 504406; in the data active = inhibition above about 10%, passing the limit was not always enough
FBA Mtb inh: inhibitors of M. tuberculosis fructose-bisphosphate aldolase. P9WQA3. purified M. tuberculosis FBA, fluorescence read-out. inhibition, % at 1 µM. 360,000 compounds, 2.3% hits. AID 588726;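 also: 0% = vehicle and 100% = reference inhibitor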
Target sequence (P9WQA3 whole entry, looked up): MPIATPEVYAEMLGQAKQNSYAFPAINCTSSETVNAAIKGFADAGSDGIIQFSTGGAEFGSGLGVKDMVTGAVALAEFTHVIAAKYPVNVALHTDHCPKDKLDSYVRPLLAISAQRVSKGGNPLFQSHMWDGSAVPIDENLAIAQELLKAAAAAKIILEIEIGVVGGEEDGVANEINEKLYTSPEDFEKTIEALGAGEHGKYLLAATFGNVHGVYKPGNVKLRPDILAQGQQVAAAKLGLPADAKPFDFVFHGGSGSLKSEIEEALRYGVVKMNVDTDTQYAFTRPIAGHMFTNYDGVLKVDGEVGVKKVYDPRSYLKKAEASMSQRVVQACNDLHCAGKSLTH
Rv3671c inh: inhibitors of M. tuberculosis serine protease Rv3671c; AID 2606; inhibition, % at 5.96 µM; 320,000 compounds, 0.048% hits; P9WHR9; in the data active = inhibition above about 38%;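 also: extracellular domain of Rv3671c used as enzyme; 0% = enzyme with DMSO and 100% = no enzyme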
Mtb FBA confirm: confirmation of M. tuberculosis fructose-bisphosphate aldolase inhibitors | shares compounds with FBA Mtb inh | 5,600 compounds, 78% hits | purified M. tuberculosis FBA, fluorescence read-out | inhibition, % at 1 µM;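 also: 0% = vehicle wells and 100% = reference inhibitor wells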
GDH-TPI counter-2: counter-screen for M. tuberculosis FBA inhibitors: GDH-TPI coupled enzyme inhibition; shares compounds with FBA Mtb inh; GDH-TPI coupled enzyme counterscreen, fluorescence; inhibition, % at 1 µM; 5,600 compounds, 81% hits; in the data active = inhibition above about 10%
Active calls of the source: *; · = not tested or not shown; + = active, no number. An excerpt weighted towards active compounds, which were near 3.5% of everything screened. Rule as the data show it, unless noted: active = inhibition above about 27%; inactive = the rest.

SMILES	GDH-TPI counter-1	UGM FP inh	FBA Mtb inh	Rv3671c inh	Mtb FBA confirm	GDH-TPI counter-2
Cc1ccc(CNc2oc(-c3ccco3)nc2C#N)cc1	16	1	54*	-6	3	4
COc1ccccc1-c1nc2ccccc2nc1-c1ccccc1OC	11	-1	28*	-3	166*	140*
CC12CCC(C(=O)N(NC(=O)c3cc(Cl)ccc3O)C1=O)C2(C)C (configuration not stated)	6	-2	44*	11	0	-7
O=C(COc1ccc(Br)cc1)N1CCN(C2CCCC2)CC1	6	2	33*	4	29*	13*
CN(c1ccccc1)S(=O)(=O)c1cccc(C(=O)OCC(=O)Nc2ccc(C(N)=O)cc2)c1	-1	-2	-3	-9	·	·
O=C(O)CCC(=O)NN1C(=O)c2ccccc2NC1c1ccco1 (configuration not stated)	1	0	32*	10	-4	-4
O=S(=O)(c1ccc(Cl)c(NC(=S)N/N=C/c2ccc(O)cc2)c1)N1CCOCC1	27	-1	-3	-1	·	·
CCOC(=O)CN1C(=O)N[C@@H](CCc2ccccc2)[C@H](C(=O)OC)[C@H]1C	-16	2	-3	-3	·	·
Cc1ccc(NC(=O)CCOc2ccccc2C)cc1F	0	-1	2	-6	·	·
C=CCN(C(=O)CNS(=O)(=O)c1ccccc1)C(C(=O)NCCOC)c1cccnc1 (configuration not stated)	-3	2	6	-6	·	·
CC(=O)Nc1ccc(S(=O)(=O)Nc2cccc(-c3nc4ccccc4o3)c2)cc1	4	-1	55*	-37	58*	53*
CCOC(=O)Cn1c(C)cc(COC)c(C#N)c1=O	17	0	12	2	·	·
COc1cccc(-c2csc(NNC(=O)c3cccs3)n2)c1	4	8	64*	11	28*	14*
Fc1ccc(-c2cc(C(F)(F)F)n3ncnc3n2)cc1	10	-4	85*	-6	130*	129*
CCOC(=O)c1cccc(C(=O)OCC)n1	1	1	-6	0	·	·
Nc1nc(N2CCCCC2)nc2ccccc12	13	0	31*	-1	44*	37*
CC(C)Cc1nc(N2CCOCC2)c(C#N)c2c1COC(C)(C)C2	10	0	37*	6	-1	-1
O=C(N/N=C/c1cn(Cc2ccccc2)c2ccccc12)c1ccncc1	24	1	-3	-3	·	·
CN(C)/C=N/c1nc2nccc(-c3ccc(F)cc3)n2n1	1	0	88*	3	62*	56*
CCN(CC)CCNC(=O)c1ccc(NC(=O)c2ccc(-n3cncn3)c([N+](=O)[O-])c2)cc1	8	·	2	·	·	·
Cc1cccc2cc(C#N)c(NCCCn3ccnc3)nc12	-3	-1	39*	7	152*	139*
CCc1nc2c(OCC3CCCCC3)cccn2c1N(C)C(=O)c1ccc(C)cc1	-3	·	-2	·	·	·
COc1ccc(CNC(=O)COC(=O)Cc2ccsc2)cc1	9	0	1	12	·	·
CCCNC(=O)c1cn(CC)c2cc(N3CCN(C(=O)c4ccco4)CC3)c(F)cc2c1=O	10	1	80*	-6	142*	113*
COc1ccc(CNC(=O)CCCC2=NS(=O)(=O)c3ccccc3N2)cc1	4	1	102*	-1	132*	139*
SMILES	GDH-TPI counter-1	UGM FP inh	FBA Mtb inh	Rv3671c inh	Mtb FBA confirm	GDH-TPI counter-2
C/C(=N\NC(=O)c1cccc(C)c1O)c1ccc(NC(=O)Cc2ccccc2)cc1	10	3	8	-7	·	·
COc1ccccc1CNS(=O)(=O)c1ccc(-n2cccn2)cc1	-8	4	3	1	·	·
COCc1cc(C)nc(N)c1C#N	3	0	29*	-4	+	+
Cc1ccc(S(=O)(=O)N2CCN(c3ccccc3)CC2)c(C)c1	8	-2	1	-5	·	·
COC(=O)c1ccccc1NC1CC(=O)N(c2c(C)cccc2C)C1=O (configuration not stated)	9	0	89*	0	+	+
Cc1cc(-c2nnc(CCC(=O)NCc3ccc(OC(F)(F)F)cc3)o2)no1	-3	-3	3	-3	·	·
O=C(Nc1cccc(C(F)(F)F)c1)c1ccc2sc([C@H]3C[C@H](O)[C@@H](CO)O3)nc2c1	12	·	0	·	·	·
O=C(COC(=O)c1ccccc1Br)NCCC1=CCCCC1	-2	0	0	10	·	·
COc1ccc2c(C)cc(=O)oc2c1	18	·	55*	·	91*	61*
COc1ccc(S(=O)(=O)N2CCCCCC2)cc1C(=O)Nc1ccc(C(=O)N(C)C)cc1	0	·	2	·	·	·
O=C(NCC1CC1)c1ccc(-c2cn[nH]c2)c2ccoc12	6	·	27*	·	43*	31*
Cc1cccc2c1-c1sc(C(=O)N3CCCCC3)cc1CO2	11	0	42*	-8	11	19*
Cc1cccc(C)c1N=Nc1c(C)cc(O)cc1C	26	-3	5	5	·	·
COc1ccc(/C=C2\SC(=S)N(CC(=O)NC3C=CS(=O)(=O)C3)C2=O)cc1 (configuration not stated)	8	2	-1	-47	·	·
O=c1oc2ccccc2cc1-c1nc(-c2cccs2)cs1	27	5	1	-13	·	·
N#Cc1cnn2c(-c3ccccc3)ccnc12	6	0	66*	7	+	+
Cc1ccc(-c2cc3nc(-c4ccccc4)cc(NCCCO)n3n2)cc1	12	·	83*	·	72*	54*
C=CCNC(=O)/C(C#N)=C/c1c(N2CCN(c3cccc(Cl)c3)CC2)nc2c(C)cccn2c1=O	0	2	62*	1	199*	172*
NC(=O)C1CCN(C(=O)C2CCC(=O)N(CC3CCCCC3)C2)CC1 (configuration not stated)	7	2	-2	-4	·	·
COc1ccc(/C=C(/C#N)C(=O)Nc2cccnc2)cc1OC	21	1	0	-2	·	·
COc1ccc(C=NNc2nc3ccccc3s2)cc1	23	·	0	·	·	·
CCOC(=O)N1CCN(CC(=O)Nc2c(C(=O)OC)[nH]c3ccccc23)CC1	0	0	10	-5	·	·
COc1ccc2oc(=O)c(C(=O)n3ccc(C)n3)cc2c1	16	4	40*	0	78*	54*
Cc1[nH]c(=S)c(C#N)c(C)c1Cc1ccccc1	9	-2	1	3	·	·
COc1cc(/C=C/C(=O)Nc2nnc(CC(C)C)s2)cc(OC)c1OC	10	-2	6	-3	·	·

Assay outcomes deposited in PubChem by several laboratories.
